Only some compounds are listed: those with a hit (about 2.3% of all), similar ones and a draw of the others.
M1 ag = human M1 muscarinic receptor agonism. P11229. activation, % at 3 µM. CHO-K1 hM1, Fluo-8 calcium fluorescence, agonist mode; 0% DMSO, 100% acetylcholine EC100. AID 588814. actives 0.33% (n = 360,000);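 active = activation above the run's mean compound activation plus 3 SD, cut at about 16% in these data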;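 also: peak over basal fluorescence ratio within a 140 s kinetic read after compound addition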
Target sequence (P11229 whole entry, looked up): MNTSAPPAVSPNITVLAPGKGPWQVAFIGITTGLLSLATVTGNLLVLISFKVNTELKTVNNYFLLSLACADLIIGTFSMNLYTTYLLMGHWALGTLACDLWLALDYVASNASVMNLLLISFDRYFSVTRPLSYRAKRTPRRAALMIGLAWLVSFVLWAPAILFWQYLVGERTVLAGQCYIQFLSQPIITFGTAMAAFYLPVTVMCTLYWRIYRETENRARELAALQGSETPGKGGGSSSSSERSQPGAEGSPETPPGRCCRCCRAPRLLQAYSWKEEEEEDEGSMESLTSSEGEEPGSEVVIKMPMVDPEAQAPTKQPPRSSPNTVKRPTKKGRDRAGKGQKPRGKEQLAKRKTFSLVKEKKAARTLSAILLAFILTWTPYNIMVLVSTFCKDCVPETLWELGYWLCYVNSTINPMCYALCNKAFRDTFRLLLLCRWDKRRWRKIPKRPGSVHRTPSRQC
CHRM1 antagonist = blocks human M1 muscarinic receptor; P11229; CHO-K1 hM1, Fluo-8 calcium fluorescence, ACh EC80 antagonist; inhibition, % at 3 µM; actives 1.3% (n = 360,000);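 active = percent inhibition above its own plate's cutoff, namely the mean of that plate's compound wells plus 3 SD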;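 also: peak over basal fluorescence ratio during 140 s after agonist addition; 0% = ACh EC80 plus DMSO and 100% = DMSO alone without agonist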
M1 PAM parental = M1 PAM counterscreen hit in parental CHO-K1 cells; actives 0.02% (n = 360,000); AID 602247; activation, % at 3 µM; ATP EC20, Fluo-8 calcium fluorescence; 0% at ATP EC20, 100% at ATP max;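 active = activation above the run cutoff, the mean activation of all test compounds plus 3 SD, cut at about 40% in these data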;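 also: peak over basal fluorescence ratio in a 140 s read after ATP addition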
CHO-K1 Ca antag = counter-screen for M1 antagonists: effect in parental CHO-K1 cells; ATP-induced calcium, Fluo-8 fluorescence; actives 0.6% (n = 360,000); inhibition, % at 3 µM;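 active = inhibition above a per-plate cutoff, the plate's mean sample inhibition plus 3 SD, cut at about 24% in these data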;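 also: 0% = DMSO plus EC80 ATP and 100% = DMSO alone without ATP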
CHO-K1 Ca ag = M1 agonist counterscreen hit in parental CHO-K1 cells; Fluo-8 calcium fluorescence; scaled to maximal ATP response, vehicle zero; activation, % at 3 µM; AID 602248; actives 0.48% (n = 360,000); in the data active = activation above about 15%;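 also: untransfected CHO-K1 host cells lacking M1 receptor as counterscreen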
M1 PAM = potentiates human M1 receptor response to acetylcholine; CHO-K1 hM1, Fluo-8 calcium fluorescence, ACh EC20; 0% = ACh EC20, 100% = maximal ACh; activation, % at 3 µM; actives 0.088% (n = 360,000); in the data active = activation above about 19%, passing the limit was not always enough
Starred values were filed as active, the others as inactive.

SMILES	M1 ag	CHRM1 antagonist	M1 PAM parental	CHO-K1 Ca antag	CHO-K1 Ca ag	M1 PAM
CCC(=O)N1CCc2cc(S(=O)(=O)CCC(=O)NCc3cccc(OC)c3)ccc21	-4	51*	2	-18	1	3
O=C(CSc1n[nH]c(=O)n1C1CC1)Nc1cc(Cl)ccc1Oc1ccccc1	2	46*	4	25*	8	-16
CCOc1ccc(N2CC(C(=O)Nc3ccc(S(=O)(=O)Nc4nccs4)cc3)CC2=O)cc1 (centres undefined)	-4	-3	15	-3	0	-1
CCN1CCCC1CNCc1cccc(OC)c1OCc1ccccc1 (centres undefined)	-7	24	21	-11	0	-19
O=C(CCCOc1ccc(Br)cc1)Nc1ccc(S(=O)(=O)N2CCOCC2)cc1	3	32*	-10	5	13	-13
COc1cccc(CN2CCSCC2)c1OC	-5	13	-26	25*	0	-2
COC(=O)c1ccc(/C=C/C(=O)OCC(=O)Nc2sccc2C(N)=O)cc1	5	47*	-17	10	16*	-25
COc1ccc(S(=O)(=O)N2CCN(C(=O)c3ccc(=O)[nH]n3)CC2)cc1OC	1	-2	3	8	16*	7
Nc1cccc2c1C(=O)N(C(=O)c1ccc(Cl)c(S(=O)(=O)N3CCCCCC3)c1)C2=O	-3	-24	10	-3	0	2
CC1CC2(CC(CN(C3CCCCC3)C3CCCCC3)OC2=O)C(=O)O1 (centres undefined)	-12	-7	16	-24	1	5
Cc1ccc(C(=O)NCCNc2ncc(C(F)(F)F)cc2Cl)cc1[N+](=O)[O-]	-11	46*	-2	-3	2	-32
CC1(C)Cc2c(sc(NC(=O)Cc3ccccc3)c2C#N)CO1	-3	-14	3	1	1	9
Cc1ccc(CN2C(=O)CSc3ccc(C(=O)NCCN4CCOCC4)cc32)cc1	-5	-8	-1	3	0	5
C=CC[n+]1ccc(/C=C2\C=Cc3cc(C)ccc3N2CC)c2ccccc21	-3	44*	-22	49*	7	-13
CCCCC1CCC(C(=O)NCC(c2ccco2)N2CCOCC2)CC1 (centres undefined)	-3	-1	8	-17	1	6
CCOc1ccc(-c2c(=O)n(OCc3ccc([N+](=O)[O-])cc3)c3ccccc3[n+]2[O-])c(OCC)c1	7	-7	14	5	20*	9
CCN(CC)S(=O)(=O)c1ccc(NC(=O)c2cc(-c3cccs3)nc3ccccc23)cc1	-3	16	15	1	2	-7
Cc1nn(CC(=O)N(C)C)c(C)c1S(=O)(=O)N1CCOCC1	-3	-11	9	-10	1	11
COc1ccc(NC(=O)CN(C)C(=O)c2cc(-c3ccc(Cl)cc3)nc3ccccc23)cc1	-4	20	3	8	8	-4
O=C(Nc1ccc(O)cc1)c1ccccc1OCc1ccccc1	2	-11	12	-3	16*	4
CC(C)Oc1cccc(C(=O)C2CCCN(Cc3ccc(Oc4ncccn4)cc3)C2)c1 (centres undefined)	-9	83*	-7	-10	1	-28
COC(=O)[C@H](CCSC)NC(=O)NCCC1=CCCCC1	-5	18	-6	-6	1	-10
C=CCn1c(-c2ccccc2)c[nH]c1=S	-2	-4	26	-12	2	6
c1ccc(COc2ccc(OCCCCN3CCCCC3)cc2)cc1	-3	35*	2	-2	3	-26
CCn1c(SCC(=O)N2CCCC2)nc2c1c(=O)n(C)c(=O)n2C	-7	-14	7	-17	0	9
SMILES	M1 ag	CHRM1 antagonist	M1 PAM parental	CHO-K1 Ca antag	CHO-K1 Ca ag	M1 PAM
Cn1nc(C(C)(C)C)cc1C(=O)NCc1ccc(N2CCCC2=O)cc1	3	24	-8	29*	11	-13
CSc1ccccc1C(=O)OCC(=O)NC1CC1	0	-8	4	4	0	6
CC1(C(=O)Nc2ccc(Cl)c(Cl)c2)CCN1Cc1cc2ccccc2o1 (centres undefined)	-6	-14	30	-15	1	5
CC(C)c1nnc(NC(=O)COc2ccc3c(c2)OCO3)s1	-8	-16	19	-11	2	9
CCOC(=O)CCNC(=O)Nc1cc2nc(C)n(Cc3cccc(Cl)c3)c2nc1C	-6	-8	14	-17	1	6
CCn1c(SCC(=O)NCCc2ccc(F)cc2)nnc1-c1cccs1	-4	16	-7	26*	0	-7
CC(C)CCNC(=O)CN(CC1CCCO1)C(=O)CCC(=O)Nc1nccs1 (centres undefined)	1	-44	21	-12	0	20*
CC1(c2ccc(Cl)cc2)NC(=O)N(CC(=O)N2CCc3ccccc32)C1=O (centres undefined)	39*	9	8	-6	19*	2
COc1cccc(NC(=O)Cc2c(O)c3ccccc3[nH]c2=O)c1	-1	-13	-6	25*	0	9
CCn1c(N2CCN(C(=S)NC)CC2)nc2ccccc21	-3	-25	11	-18	2	0
CC1(C)NC(=O)N(CC(O)COc2cc3ccccc3cc2C(=O)N2CCCCC2)C1=O (centres undefined)	-3	-8	16	-5	0	9
O=C(c1ccsc1)N1CCCC(Nc2cccc(F)c2)C1 (centres undefined)	-2	1	2	-7	1	3
Cc1cc(SCn2nnc3ccccc3c2=O)nc2ccccc12	-4	-3	15	-4	0	12
Cc1cccc(C(O)c2ncc(-c3ccccc3)[nH]2)c1C (centres undefined)	-1	-5	-6	2	0	6
O=C(c1ccc(-c2ccccc2)cc1)N1CCN(c2ccccn2)CC1	-6	1	-3	2	1	-1
Nc1nc(-c2nc3ccccc3[nH]2)cs1	-3	5	-8	32*	0	0

Screens (PubChem BioAssay)
